Results reported in PubChem BioAssay (NCATS).
Records with an inconclusive call do not appear. Activity calls are given as the source filed them. Unless noted, the call rests on the fitted dose curve; in most records, active means well fitted curve in the direction sought with a large enough effect; inconclusive means small, poorly fitted or top-dose-only effect, or another doubt; inactive means no such curve, though single readings can be large; an effect the other way counts as inactive or inconclusive.

How the values were obtained:
[1] = target: Thyroid hormone receptor beta (Homo sapiens) (UniProt P10828); assay: qHTS assay for small molecule antagonists of thyroid hormone receptor beta signaling (AID 588547; active means well fitted inhibition curve with a large enough effect in the signal ratio, with a control signal flat, not every such curve was filed as active; the % refers to the signal ratio;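 further: cells stimulated with 0.4 nM T3 agonist during compound exposure; on the % scale 0 is the no-effect control and ±100 the full control effect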); conditions: TR-UAS-bla HEK293, beta-lactamase ratio, antagonist mode, 18 h
Thyroid hormone receptor beta (Homo sapiens), sequence (P10828 whole entry, looked up): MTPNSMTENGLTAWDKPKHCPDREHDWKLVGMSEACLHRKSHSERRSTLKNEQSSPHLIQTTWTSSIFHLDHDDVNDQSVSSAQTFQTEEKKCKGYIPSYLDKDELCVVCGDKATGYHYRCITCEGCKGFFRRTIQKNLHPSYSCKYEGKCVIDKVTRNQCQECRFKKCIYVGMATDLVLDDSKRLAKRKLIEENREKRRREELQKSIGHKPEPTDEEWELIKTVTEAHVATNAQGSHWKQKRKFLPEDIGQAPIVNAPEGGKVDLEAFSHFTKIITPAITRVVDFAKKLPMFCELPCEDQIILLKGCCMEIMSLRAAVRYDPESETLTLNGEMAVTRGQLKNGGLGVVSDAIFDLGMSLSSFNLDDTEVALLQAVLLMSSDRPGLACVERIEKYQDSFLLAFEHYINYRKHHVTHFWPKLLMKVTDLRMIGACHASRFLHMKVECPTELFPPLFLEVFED
Procedure, shortened: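 TR-UAS-bla GripTite HEK293 cells in 2% charcoal/dextran FBS medium were preincubated 4 h at 37 C, given compound (0.59 nM to 92 uM) plus 0.4 nM T3 (final) for 18 h, then CCF4 for 2 h at RT; Hill fit gave IC50.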

[2] = qHTS assay for small molecule antagonists of peroxisome proliferator-activated receptor delta signaling (AID 588535); conditions: HEK293T PPARd-UAS-bla, beta-lactamase FRET ratio, 18 h; 460 nm channel;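 further: cells co-treated with a PPAR-delta agonist as stimulator during compound exposure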
Procedure, shortened: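 Compounds tested in titration on PPAR-delta-UAS-bla HEK293T cells grown in charcoal/dextran-stripped serum (2%); beta-lactamase activity read via CCF4 emission at 460 and 530 nm.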

[3] = qHTS assay for small molecule agonists of retinoid X receptor alpha signaling (AID 588544; calls by dose curve); conditions: HEK293T RXRa-UAS-bla, beta-lactamase reporter, 18 h; 530 nm emission
[4] = target: Retinoic acid receptor RXR-alpha (Homo sapiens) (UniProt P19793); assay: as above; conditions: HEK293T RXRa-UAS-bla, beta-lactamase reporter, 18 h; series mostly up to 76.7 µM
Retinoic acid receptor RXR-alpha (Homo sapiens), sequence (P19793 whole entry, looked up): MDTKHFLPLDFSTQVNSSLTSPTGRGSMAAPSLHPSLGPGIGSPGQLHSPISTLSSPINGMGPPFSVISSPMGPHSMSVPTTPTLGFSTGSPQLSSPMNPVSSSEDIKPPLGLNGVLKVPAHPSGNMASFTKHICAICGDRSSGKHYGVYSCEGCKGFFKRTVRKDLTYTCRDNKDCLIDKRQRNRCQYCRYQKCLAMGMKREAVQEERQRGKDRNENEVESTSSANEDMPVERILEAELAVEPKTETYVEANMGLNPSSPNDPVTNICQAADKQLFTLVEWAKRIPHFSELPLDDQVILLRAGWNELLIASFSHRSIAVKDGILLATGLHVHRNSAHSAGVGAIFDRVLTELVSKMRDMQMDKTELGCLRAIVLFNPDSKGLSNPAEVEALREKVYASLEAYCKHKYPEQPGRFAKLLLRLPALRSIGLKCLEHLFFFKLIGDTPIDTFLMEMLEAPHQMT

[5] = target: Voltage-gated inwardly rectifying potassium channel KCNH2 (Homo sapiens) (UniProt Q12809); assay: qHTS Assay for Small Molecule Inhibitors of the Human hERG Channel Activity (AID 588834); conditions: U2OS BacMam hERG, FluxOR thallium flux fluorescence; series mostly up to 46.1 µM;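 further: lower thallium flux fluorescence means stronger hERG block; nearly all actives have a fitted effect of over 50% in size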; further: potency means the concentration at half of the fitted maximal effect
Voltage-gated inwardly rectifying potassium channel KCNH2 (Homo sapiens), sequence (Q12809 whole entry, looked up): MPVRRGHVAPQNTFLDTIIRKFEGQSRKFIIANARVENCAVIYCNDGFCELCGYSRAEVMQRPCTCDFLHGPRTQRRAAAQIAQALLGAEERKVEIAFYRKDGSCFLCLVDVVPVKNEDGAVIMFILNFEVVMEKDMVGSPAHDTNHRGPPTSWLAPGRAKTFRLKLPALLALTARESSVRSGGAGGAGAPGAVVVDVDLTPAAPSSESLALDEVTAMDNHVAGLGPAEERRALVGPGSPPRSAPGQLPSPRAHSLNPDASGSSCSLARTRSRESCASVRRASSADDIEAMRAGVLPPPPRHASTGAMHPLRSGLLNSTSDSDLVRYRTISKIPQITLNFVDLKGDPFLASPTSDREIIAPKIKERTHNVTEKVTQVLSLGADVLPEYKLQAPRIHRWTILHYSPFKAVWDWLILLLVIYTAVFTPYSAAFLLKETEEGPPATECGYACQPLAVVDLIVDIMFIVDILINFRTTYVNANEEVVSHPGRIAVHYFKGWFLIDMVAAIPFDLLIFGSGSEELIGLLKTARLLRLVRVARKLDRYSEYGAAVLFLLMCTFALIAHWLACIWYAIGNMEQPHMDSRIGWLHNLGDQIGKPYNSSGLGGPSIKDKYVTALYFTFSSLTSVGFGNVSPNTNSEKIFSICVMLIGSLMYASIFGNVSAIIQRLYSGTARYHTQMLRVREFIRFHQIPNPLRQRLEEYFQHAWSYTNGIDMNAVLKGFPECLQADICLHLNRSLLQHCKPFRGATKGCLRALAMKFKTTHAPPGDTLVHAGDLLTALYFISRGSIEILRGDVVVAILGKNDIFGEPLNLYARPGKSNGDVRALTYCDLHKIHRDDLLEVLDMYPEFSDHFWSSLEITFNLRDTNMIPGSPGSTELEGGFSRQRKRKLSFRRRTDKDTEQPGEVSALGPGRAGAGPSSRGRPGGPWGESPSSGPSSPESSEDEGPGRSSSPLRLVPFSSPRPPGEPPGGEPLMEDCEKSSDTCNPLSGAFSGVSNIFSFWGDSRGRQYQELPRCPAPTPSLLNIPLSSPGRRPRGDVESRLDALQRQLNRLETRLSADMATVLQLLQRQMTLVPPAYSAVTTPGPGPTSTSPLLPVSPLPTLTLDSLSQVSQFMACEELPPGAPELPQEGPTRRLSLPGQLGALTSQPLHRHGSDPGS
Procedure, shortened: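 Cells were infected with hERG-BacMam virus for 4 hrs at room temperature, grown overnight, then seeded at 2000/well. After dye loading and roughly 10 min compound treatment, thallium influx was triggered and fluorescence recorded.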

[6] = S16 Schwann cell PMP22 intronic element firefly luciferase assay (AID 624032); conditions: S16 rat Schwann cells, PMP22 element FLuc, 24 h; series mostly up to 57.5 µM; further: nearly all actives have a fitted effect of over 30% in size; further: potency means the concentration at half of the fitted maximal effect
Procedure, shortened: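 Rat S16 Schwann cells stably carrying a PMP22 intronic element-driven Fluc reporter were seeded overnight, then exposed to compounds for 24 h at 37 °C. Luminescence was normalized to PTC124 (positive control) and DMSO (0% activity).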

[7] = S16 Schwann cell PMP22 intronic element beta-lactamase assay (AID 624044; calls by dose curve; further: nearly all actives have a fitted effect of over 15% in size; further: potency means the concentration at half of the fitted maximal effect); conditions: S16 rat Schwann cells, PMP22 element beta-lactamase FRET, 24 h; series mostly up to 38.3 µM
Procedure, shortened: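 Beta-lactamase reporter under a PMP22 intronic regulatory element in stable S16 rat Schwann cells; 24 h compound exposure. 460 nm blue signal normalized between DMSO (0%) and potassium clavulanate, with 535 nm FRET tracking viability; curves classed by r2 and response.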

[8] = target: Thyroid hormone receptor beta (Homo sapiens) (UniProt P10828); assay: qHTS assay for small molecule agonists of thyroid hormone receptor beta signaling (AID 588545; calls by dose curve;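 further: 0% = DMSO only and 100% = 10 nM T3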); conditions: TR-UAS-bla GripTite HEK 293, beta-lactamase ratio, agonist mode, 18 h, percent of T3 response, DMSO as zero; series mostly up to 76.7 µM
Procedure, shortened: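 Efficacy and EC50 values derive from Hill fits of qHTS titration data, normalized to 10 nM T3 and DMSO-only wells. HEK 293 reporter cells were stimulated for 18 hrs at 37 C, with beta-lactamase activity measured by CCF4 fluorescence.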

[9] = target: Vitamin D3 receptor (Homo sapiens) (UniProt P11473); assay: qHTS assay for small molecule agonists of vitamin D receptor signaling (AID 588543; calls by dose curve;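 further: 0% = DMSO basal and 100% = reference agonist control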); conditions: HEK293T VDR-UAS-bla, beta-lactamase ratio, 16 h; series mostly up to 76.8 µM
Vitamin D3 receptor (Homo sapiens), sequence (P11473 whole entry, looked up): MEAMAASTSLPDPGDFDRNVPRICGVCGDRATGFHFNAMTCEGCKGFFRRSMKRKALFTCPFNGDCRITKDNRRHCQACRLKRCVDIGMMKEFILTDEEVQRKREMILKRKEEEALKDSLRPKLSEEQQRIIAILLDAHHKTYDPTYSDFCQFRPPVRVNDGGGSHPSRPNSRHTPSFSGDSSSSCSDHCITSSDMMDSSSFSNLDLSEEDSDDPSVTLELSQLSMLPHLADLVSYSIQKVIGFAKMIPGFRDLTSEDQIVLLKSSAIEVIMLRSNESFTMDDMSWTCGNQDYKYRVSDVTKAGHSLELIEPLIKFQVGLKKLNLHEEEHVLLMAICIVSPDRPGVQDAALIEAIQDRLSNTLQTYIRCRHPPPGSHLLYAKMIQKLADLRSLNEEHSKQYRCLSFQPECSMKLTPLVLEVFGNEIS
Procedure, shortened: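 qHTS in agonist mode: compound titrations stimulate a VDR-driven β-lactamase reporter in HEK293T cells over 16 h at 37 °C. Response normalized to 50 nM 1α,25-dihydroxyvitamin D3 = 100%, DMSO = 0%; Hill fitting gives EC50 and maximal response.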

[10] = S16 Schwann cell viability assay (CellTiter-Glo assay) (AID 624031); conditions: S16 rat Schwann cells viability, 24 h; series mostly up to 57.5 µM;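 further: cellular ATP luminescence as a viability measure; plate controls were DMSO-treated cells for no effect and cell-free wells for full effect; nearly all actives have a fitted effect of over 70% in size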
Procedure, shortened: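 Native S16 Schwann cells (rat), serum-containing medium, overnight attachment then 24 h drug exposure at 37 °C/5% CO2. CellTiter-Glo ATP signal; normalized to cell-free and vehicle wells.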

[11] = target: Glutaminase kidney isoform, mitochondrial (Homo sapiens) (UniProt O94925); assay: qHTS for Inhibitors of Glutaminase (GLS): LOPAC Validation (AID 624146); conditions: glutaminase enzyme activity inhibition; series mostly up to 46.1 µM; further: nearly all actives have a fitted effect of over 60% in size; further: potency means the concentration at half of the fitted maximal effect
Glutaminase kidney isoform, mitochondrial (Homo sapiens), sequence (O94925 whole entry, looked up, canonical isoform): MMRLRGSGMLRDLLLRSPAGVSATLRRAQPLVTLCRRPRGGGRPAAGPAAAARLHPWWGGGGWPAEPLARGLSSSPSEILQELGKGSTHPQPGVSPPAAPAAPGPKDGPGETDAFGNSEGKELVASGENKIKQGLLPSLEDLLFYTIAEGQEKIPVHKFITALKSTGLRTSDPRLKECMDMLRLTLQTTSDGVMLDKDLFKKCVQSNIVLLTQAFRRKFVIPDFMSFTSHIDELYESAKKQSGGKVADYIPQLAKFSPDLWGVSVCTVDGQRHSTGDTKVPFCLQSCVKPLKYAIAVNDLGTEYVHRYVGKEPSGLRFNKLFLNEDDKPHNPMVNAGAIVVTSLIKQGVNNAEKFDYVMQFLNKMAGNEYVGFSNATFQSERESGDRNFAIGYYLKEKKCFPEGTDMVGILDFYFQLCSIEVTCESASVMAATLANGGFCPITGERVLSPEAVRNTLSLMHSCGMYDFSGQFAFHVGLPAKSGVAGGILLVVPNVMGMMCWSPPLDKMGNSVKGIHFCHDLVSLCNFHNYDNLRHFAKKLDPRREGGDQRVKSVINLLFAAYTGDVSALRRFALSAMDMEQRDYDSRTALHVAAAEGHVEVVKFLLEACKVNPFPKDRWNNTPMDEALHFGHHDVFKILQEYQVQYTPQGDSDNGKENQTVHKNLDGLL
Procedure, shortened: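 Enzyme dispensed in phosphate buffer (45 mM, pH 8.2, 0.02% Tween-20), compounds pinned in, then 1 mM L-glutamine solution and the glutamate oxidase–HRP–Amplex Red mix added; fluorescence read immediately and again after 30 min at room temperature.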

[12] = qHTS of Trypanosoma Brucei Inhibitors: LOPAC Validation (AID 624147); conditions: purified enzyme assay, luminescence, 45 min; series mostly up to 57.5 µM; further: 0% is about no effect
Procedure, shortened: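 In this concentration-response screen, enzyme-free wells defined baseline while DMSO plates tracked drift. Each reaction combined TbPYK, substrate, compound and 130 uM ADP for 45 min at room temperature. Kinase-Glo Plus luminescence gave the signal.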

[13] = target: Glucagon-like peptide 1 receptor (Homo sapiens) (UniProt P43220); assay: qHTS of GLP-1 Receptor Agonists: LOPAC Validation (AID 624148); conditions: GLP-1R agonist cell assay; series mostly up to 46.1 µM;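 further: 0% is about no effect; higher luminescence signal means agonism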
Glucagon-like peptide 1 receptor (Homo sapiens), sequence (P43220 whole entry, looked up): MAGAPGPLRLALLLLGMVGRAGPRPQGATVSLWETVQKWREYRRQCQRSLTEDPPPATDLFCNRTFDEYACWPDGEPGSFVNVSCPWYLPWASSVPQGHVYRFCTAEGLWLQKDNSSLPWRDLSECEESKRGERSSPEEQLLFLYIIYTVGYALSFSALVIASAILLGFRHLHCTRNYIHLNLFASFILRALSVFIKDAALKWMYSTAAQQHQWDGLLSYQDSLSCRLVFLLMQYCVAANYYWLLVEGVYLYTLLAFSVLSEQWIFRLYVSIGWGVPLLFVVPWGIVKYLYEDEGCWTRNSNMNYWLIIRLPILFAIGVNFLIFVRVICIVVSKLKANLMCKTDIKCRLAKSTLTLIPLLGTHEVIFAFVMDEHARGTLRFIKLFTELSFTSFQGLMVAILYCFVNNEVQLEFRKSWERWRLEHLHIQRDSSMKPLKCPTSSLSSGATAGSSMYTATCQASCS
Procedure, shortened: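 HEK293 cells stably co-expressing a cAMP-responsive luciferase reporter and a hypersensitive GLP-1R were plated 12 h at 37 °C and exposed to compounds for 4-6 hr at 37 °C, 5% CO2. Luminescence was read 12 min after adding detection reagent.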

[14] = target: Luciferin 4-monooxygenase (Photinus pyralis) (UniProt P08659); assay: Biochemical firefly luciferase enzyme assay for NPC (AID 624030);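 further: purified P. pyralis luciferase at 10 nM with luciferin and ATP substrate; 0% = DMSO and -100% = full luciferase inhibition by PTC124 control; nearly all actives have a fitted effect of over 70% in size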; conditions: purified P. pyralis luciferase, luminescence, 5 min; series mostly up to 58.6 µM
Luciferin 4-monooxygenase (Photinus pyralis), sequence (P08659 whole entry, looked up): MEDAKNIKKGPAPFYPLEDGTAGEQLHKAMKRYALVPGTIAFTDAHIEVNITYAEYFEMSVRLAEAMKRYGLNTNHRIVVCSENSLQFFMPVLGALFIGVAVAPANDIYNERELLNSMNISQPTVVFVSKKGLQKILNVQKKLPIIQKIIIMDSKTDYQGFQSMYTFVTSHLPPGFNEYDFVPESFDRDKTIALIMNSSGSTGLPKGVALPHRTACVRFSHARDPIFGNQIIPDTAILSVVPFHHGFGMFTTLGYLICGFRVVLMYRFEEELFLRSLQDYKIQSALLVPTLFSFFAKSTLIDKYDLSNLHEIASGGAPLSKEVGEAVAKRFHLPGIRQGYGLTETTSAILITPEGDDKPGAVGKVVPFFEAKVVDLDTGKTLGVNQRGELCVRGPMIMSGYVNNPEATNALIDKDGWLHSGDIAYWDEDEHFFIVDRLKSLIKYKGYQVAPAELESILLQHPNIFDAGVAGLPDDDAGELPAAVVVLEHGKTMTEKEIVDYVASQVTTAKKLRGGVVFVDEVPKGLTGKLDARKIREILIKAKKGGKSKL
Procedure, shortened: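 Counter-screen for direct inhibition of the luciferase enzyme by approved-drug library compounds, run at 10 nM enzyme in 50 mM Tris acetate (final). Luminescence was read within 5 min of enzyme-buffer addition and normalized to PTC124 versus DMSO (0%).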

CN(C)CCC=C1c2ccccc2CCc2ccccc21
inactive: activity change % (negative = inhibition) [1] -28.2%

CCn1cc(C(=O)O)c(=O)c2ccc(C)nc21
24.5%: max response [3]
inactive: Potency [4] | Potency [5]
27.2%: max response [2]

COc1cc2c(c(OC)c1OC)-c1ccc(OC)c(=O)cc1[C@@H](NC(C)=O)CC2
inactive: activity change % (negative = inhibition) [1] -20.1%
active: Potency [6] 0.102 µM | Potency [7] 0.0891 µM

C[C@H]1O[C@@H](O[C@H]2[C@@H](O)C[C@H](O[C@H]3[C@@H](O)C[C@H](O[C@H]4CC[C@@]5(C)[C@H](CC[C@@H]6[C@@H]5CC[C@]5(C)[C@@H](C7=CC(=O)OC7)CC[C@]65O)C4)O[C@@H]3C)O[C@@H]2C)C[C@H](O)[C@@H]1O
inactive: outcome [8]

C[C@]12C/C(=C/O)C(=O)C[C@@H]1CC[C@@H]1[C@@H]2CC[C@@]2(C)[C@H]1CC[C@]2(C)O
inactive: outcome [9] | outcome [8] | Potency [5] | Potency [10] | Potency [7]

COc1ccccc1N1CCNCC1
inactive: Potency [5] | Potency [10] | Potency [6] | Potency [7] | Potency [11] | outcome [12] | outcome [13]

FC(F)(F)c1cccc(C2=CCN(CCc3ccc4ccccc4c3)CC2)c1
active: Potency [5] 1.58 µM
inactive: Potency [10] | Potency [6]

CC(C)=CC1C(C(=O)OCc2cccc(Oc3ccccc3)c2)C1(C)C (stereo not drawn)
inactive: Potency [5] | Potency [14] | Potency [10] | Potency [6] | Potency [7]

CC[C@@H](CO)NC(=O)[C@@H]1C=C2c3cccc4[nH]cc(c34)C[C@H]2N(C)C1
inactive: Potency [5] | Potency [14] | Potency [10] | Potency [7] | outcome [12] | outcome [13]

NCC(CC(=O)O)c1ccc(Cl)cc1 (stereo not drawn)
inactive: Potency [5] | Potency [14] | Potency [10] | Potency [6] | Potency [11] | outcome [12] | outcome [13]

CCN(C(C)=O)c1cccc(-c2ccnc3c(C#N)cnn23)c1
inactive: Potency [5] | Potency [10] | Potency [6]

Cc1cccc(C)c1NC1=NCCCS1
inactive: Potency [5] | Potency [14] | Potency [10] | Potency [6] | Potency [7] | Potency [11] | outcome [12] | outcome [13]

CC(C)NCC(O)c1ccccc1Cl (stereo not drawn)
inactive: Potency [5] | Potency [14] | Potency [10] | Potency [6]

CN1CCN(C(=O)O[C@H]2c3nccnc3C(=O)N2c2ccc(Cl)cn2)CC1
inactive: Potency [5] | Potency [10] | Potency [6]

CC(C)(N)Cc1ccc(Cl)cc1
inactive: Potency [5] | Potency [10] | Potency [6]

O=C(NC(O)C(Cl)(Cl)Cl)NC(O)C(Cl)(Cl)Cl (stereo not drawn)
inactive: Potency [5] | Potency [14] | Potency [10] | Potency [6]

Cn1c(CCCC(=O)O)nc2cc(N(CCCl)CCCl)ccc21
inactive: Potency [5] | Potency [14] | Potency [10]
active: Potency [6] 1.02 µM

CN1C(=S)CN=C(c2ccccc2)c2cc(Cl)ccc21
inactive: Potency [5] | Potency [10] | Potency [6] | Potency [7]

Clc1cccc(N2CCNCC2)c1
inactive: Potency [5] | Potency [14] | Potency [10] | Potency [6]

C=C1CC[C@@]2(O)[C@H]3Cc4ccc(O)c5c4[C@@]2(CCN3CC2CC2)[C@H]1O5
inactive: Potency [5] | Potency [10] | Potency [6]

CC(=O)Nc1cc([As](=O)(O)O)ccc1O
inactive: Potency [5] | Potency [10] | Potency [6]

NP(N)(=O)NC(=O)c1ccc(F)cc1
inactive: Potency [5] | Potency [10] | Potency [6]

CC[N+](CC)(CC)CC
inactive: Potency [5] | Potency [14] | Potency [10]

CC(C)CC(N(C)C)C1(c2ccc(Cl)cc2)CCC1 (stereo not drawn)
inactive: Potency [5] | Potency [14] | Potency [10] | Potency [6] | Potency [7]

CCN(CC)CCOC(=O)C(O)(c1ccccc1)c1ccccc1
inactive: Potency [14] | Potency [10] | Potency [7]
active: Potency [5] 15.8 µM

CC1OC(C)OC(C)O1 (stereo not drawn)
inactive: Potency [5] | Potency [14] | Potency [10] | Potency [6] | Potency [7]

N#CC(C#N)=Cc1ccc(O)c(O)c1
inactive: Potency [5] | Potency [14] | Potency [10] | outcome [12] | outcome [13]
active: Potency [11] 0.355 µM

CC1NCCOC1c1ccccc1 (stereo not drawn)
inactive: Potency [5] | Potency [14] | Potency [10] | Potency [6]

O=P1(NCCCl)OCCCN1CCCl (stereo not drawn)
inactive: Potency [5] | Potency [14] | Potency [10] | Potency [6] | Potency [7]

CC(=O)[C@H]1CC[C@H]2[C@@H]3CC[C@H]4C[C@](C)(O)CC[C@]4(C)[C@H]3CC[C@]12C
inactive: Potency [5] | Potency [10] | Potency [6] | Potency [7] | Potency [11] | outcome [12] | outcome [13]

CCOC(=O)C1(c2ccccc2)CCN(CCC(C#N)(c2ccccc2)c2ccccc2)CC1
active: Potency [5] 0.355 µM
inactive: Potency [10]

O=[N+]([O-])c1cc([As](=O)(O)O)ccc1O
inactive: Potency [5] | Potency [10] | Potency [6] | Potency [7]
